# Assay outcomes from PubChem.
# sPLA2-III inh: Inhibits HGIII-sPLA2 liposome hydrolysis, primary screen; hit rate 0.56% among 370,000; inhibition, % at 12.2 µM; QFRET BODIPY PC-A2 liposome hydrolysis, fluorescence;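 active = inhibition above mean plus 3 SD of compounds lying within the high and low control bounds, cut at about 19% in these data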;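 also: 0% = median of test compound wells and 100% = no enzyme DMSO wells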
# Neddylation inh: blocks human cullin neddylation. inhibition, % at 25 µM. TR-FRET cullin neddylation, biochemical. P61081+Q13564. AID 651699. hit rate 0.58% among 360,000; in the data active = inhibition above about 36%
# Target sequence (P61081 whole entry, looked up): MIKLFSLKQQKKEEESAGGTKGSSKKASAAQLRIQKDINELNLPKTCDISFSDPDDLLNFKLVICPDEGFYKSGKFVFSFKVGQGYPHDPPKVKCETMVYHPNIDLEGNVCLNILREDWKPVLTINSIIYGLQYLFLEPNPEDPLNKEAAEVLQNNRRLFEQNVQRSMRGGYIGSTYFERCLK
# Target sequence (Q13564 whole entry, looked up): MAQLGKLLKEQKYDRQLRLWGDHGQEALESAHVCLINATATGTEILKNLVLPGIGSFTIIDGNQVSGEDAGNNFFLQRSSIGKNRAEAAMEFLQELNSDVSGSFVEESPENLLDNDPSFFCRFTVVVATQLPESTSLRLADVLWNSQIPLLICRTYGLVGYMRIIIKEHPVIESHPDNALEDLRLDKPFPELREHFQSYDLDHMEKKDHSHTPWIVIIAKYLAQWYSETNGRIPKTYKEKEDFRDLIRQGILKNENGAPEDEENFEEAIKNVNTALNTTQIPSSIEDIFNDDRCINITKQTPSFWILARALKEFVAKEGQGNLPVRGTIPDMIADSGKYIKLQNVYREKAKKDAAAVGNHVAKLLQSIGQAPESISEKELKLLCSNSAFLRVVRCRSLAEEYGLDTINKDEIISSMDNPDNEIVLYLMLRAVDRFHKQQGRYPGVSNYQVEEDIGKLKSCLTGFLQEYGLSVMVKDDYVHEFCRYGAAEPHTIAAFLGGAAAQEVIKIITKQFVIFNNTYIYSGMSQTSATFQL
# NadD inh: inhibitors of Staphylococcus aureus NadD. inhibition, % at 20 µM. purified NadD enzyme, colorimetric absorbance read-out. hit rate 0.78% among 360,000; in the data active = inhibition above about 26%
# DAGLB inhibitor: diacylglycerol lipase beta (human) inhibition. HEK293T DAGLB membrane lysate, EnzChek fluorogenic substrate. inhibition, % at 5.17 µM. hit rate 0.059% among 340,000; in the data active = inhibition above about 34%;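 also: 0% = enzyme with vehicle and 100% = wells lacking enzyme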
# ARNT TACC3 PPI: ARNT/TACC3 interaction disruption. Q9Y6A5. AlphaScreen His-ARNT PAS-B/GST-TACC3 binding, luminescence; TACC3 fragment carries E629A point mutation. inhibition, % at 9.99 µM. hit rate 0.66% among 390,000. AID 623870;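 active = mean inhibition of replicates at least 50% and at least half of replicates each reaching 50%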;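 also: 0% = complete ARNT plus TACC3 wells and 100% = ARNT alone without TACC3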
# An asterisk follows results filed as active; . = no result shown; + = active, no number. Only some compounds are listed: those with a hit (about 2% of all), similar ones and a draw of the others.
SMILES,sPLA2-III inh,Neddylation inh,NadD inh,DAGLB inhibitor,ARNT TACC3 PPI
COc1ccc(C(N)c2nccc3cc(OC)c(OC)cc23)cc1OC (configuration not stated),.,0,-7,0,72*
CN(C)c1ccc(C(=O)NCc2ccc3c(c2)OCO3)cc1,3,0,7,-4,-5
CCNC(=S)NNC(=O)c1cccn(Cc2ccc(Cl)cc2)c1=O,13,7,4,1,44*
O=[N+]([O-])c1ccc(Oc2cccc3cccnc23)c([N+](=O)[O-])c1,10,-32,-1,0,+
Cc1ccc2nc(-c3ccc(NC(=O)COC(=O)c4ccco4)cc3)sc2c1,2,.,-2,5,-14
CC(C)CC#Cc1ccc2c(c1)O[C@@H](CN(C)C(=O)Nc1ccccc1)[C@H](C)CN([C@@H](C)CO)S2(=O)=O,.,.,.,.,1
CC1CCN(C(=O)Cn2cc3c(n2)CCCC3)CC1,13,-7,-1,0,47*
O=C(N=Nc1c(O)[nH]c2ccc(Cl)cc12)c1cc(-c2cccs2)nc2ccccc12,6,8,34*,4,-1
Cc1[nH]c(=O)[nH]c(=O)c1/C=N/NC(=O)[C@H](C)N,-1,15,-3,-1,47*
NC(=O)c1ccc(Nc2nnc(-c3ccc(O)cc3)c3ccccc23)cc1,-6,.,4,1,22
C[C@@H]1CN([C@@H](C)CO)C(=O)Cc2cc(NC(=O)Cc3ccccc3)ccc2O[C@H]1CN(C)C(=O)Nc1ccc2c(c1)OCO2,.,.,.,.,-4
NC(=S)N/N=C/c1ccccc1OC(=O)/C=C/c1ccccc1,-3,15,-1,-1,34*
C[C@@H]1CCCCO[C@H](CN(C)S(=O)(=O)c2ccccc2)[C@H](C)CN([C@@H](C)CO)C(=O)c2cc(NC(=O)Cc3ccccc3)ccc2O1,.,.,.,.,-2
O=C(CN1CCCC1)N/N=C/c1c(O)ccc2ccccc12,-41,-7,11,0,59*
Oc1cccc(C=Nc2cccc3ccccc23)c1O,16,-7,45*,15,33
COc1cccc(CNC(=O)C[C@@H]2CC[C@H](NC(=O)C3CCC3)[C@@H](CO)O2)c1,.,.,.,.,-11
S=c1[nH]nc(-c2ccccn2)n1/N=C/c1ccc(Cl)cc1,12,-7,6,0,77*
CN(C)c1ccc(/C=N/NC(=O)c2ccc3c(c2)OCCO3)cc1,7,61*,1,1,-2
CCNC(=O)C[C@@H]1C=C[C@@H](NC(=O)NC2CCCCC2)[C@H](CO)O1,.,.,.,.,-9
CC(=O)Nc1ccc(S(=O)(=O)Nc2nc3ccccc3nc2Nc2cccc(O)c2)cc1,-26,46*,0,7,-9
CO[C@@H](CN(C)S(=O)(=O)c1ccc(Cl)cc1)[C@@H](C)CN([C@H](C)CO)S(=O)(=O)c1cccc(Cl)c1,.,.,.,.,0
COc1cccc(S(=O)(=O)N[C@H]2CC[C@@H](CC(=O)NCc3ccc(Cl)cc3)O[C@H]2CO)c1,.,.,.,.,36*
O=C(C[C@@H]1CC[C@@H]2[C@H](COC[C@@H](O)CN2C(=O)c2cccnc2)O1)Nc1ccc(-c2ccccc2)cc1,.,.,.,.,-2
CCCc1cc(=O)n2[nH]c(C)c(-c3ccccc3)c2n1,4,.,-3,1,.
CCCCn1c(=NC(C)=O)c(C#N)cc2c(=O)n3cccc(C)c3nc21,-3,.,4,0,-3
SMILES,sPLA2-III inh,Neddylation inh,NadD inh,DAGLB inhibitor,ARNT TACC3 PPI
COc1ccc(/C=N/NC(=O)c2nc(-c3ccccc3)n(-c3ccccc3)n2)c(O)c1,16,48*,41*,8,11
O=C(Nc1ccc2c(c1)nc1n2CCN(Cc2ccccc2)C1)c1cccs1,-2,26,19,1,43*
CCOc1ncccc1C(=O)OCC(=O)Nc1nnc(-c2ccccc2)o1,7,8,10,0,54*
C[C@@H]1CN([C@H](C)CO)C(=O)c2c(c3ccccc3n2C)-c2ccccc2CO[C@H]1CN(C)C(=O)[C@@H]1CCCN1C,.,.,.,.,2
COc1cccc(NC(=O)CCC(=O)Nc2ccc3nc(N4CCOCC4)cc(C)c3c2)c1,-9,43*,-3,-2,23
COc1ccc2oc(C(=O)OCC(=O)N(C)CC(=O)Nc3ccc(C)cc3)c(C)c2c1,-16,41*,2,1,2
COC(=O)c1sccc1NC(=S)Nc1ccccc1,11,-21,0,0,-3
O=C(/C=C/c1ccccc1)NC(=S)NNC(=O)c1ccco1,18,-3,1,2,52*
COc1cc2nc(=S)n(CCCN3CCOCC3)c(N)c2cc1OC,.,15,-8,-1,56*
CC(C)NC(=O)NCC[C@@H]1CC[C@H](NS(=O)(=O)c2ccc(-c3ccccc3)cc2)[C@@H](CO)O1,.,.,.,.,4
C[C@H]1CN([C@@H](C)CO)C(=O)c2cc(-c3ccc(C(=O)N(C)C)cc3)cnc2O[C@@H]1CN(C)C(=O)CN(C)C,.,.,.,.,-6
COc1ccc2nc(/N=C(\N)NC(=O)C(C)(C)C)nc(C)c2c1,0,.,-2,-5,1
C[C@@H]1CN([C@H](C)CO)S(=O)(=O)c2ccc(-c3ccc(C(=O)N(C)C)cc3)cc2O[C@H]1CN(C)C(=O)Nc1ccccc1F,.,.,.,.,-2
CCn1c(=O)c2cc(C(=O)N3CCOCC3)sc2c2ccccc21,-3,48*,-1,1,1
COc1cccc(NC(=O)C[C@H]2CC[C@@H]3[C@@H](COc4ccc(NC(=O)C5CCCCC5)cc4C(=O)N3C)O2)c1,.,.,.,.,12
O=C1N=C(N2CCN(c3cccc4ccccc34)CC2)S/C1=C/c1cccs1,-5,7,28*,4,-2
COc1ccc2c(c1)c(=O)oc1c(C)c(OC(C)C(=O)N[C@@H](Cc3c[nH]c4ccc(O)cc34)C(=O)O)ccc12 (some centres not stated),-32,47*,8,2,31
O=C1O[C@@H](c2ccccc2)[C@@H](c2ccccc2)N2[C@@H](c3ccccc3OCCO)[C@]3(C(=O)Nc4ccc(C#CCCO)cc43)[C@@H](C(=O)O)[C@H]12,.,.,.,.,-3
O=C1C(=Cc2ccc(Br)o2)C(=O)c2ccccc21,.,-8,33*,3,-10
C[C@@H]1CN([C@H](C)CO)C(=O)Cc2cc(NC(=O)Nc3cccc4ccccc34)ccc2O[C@H]1CN(C)Cc1ccc2c(c1)OCO2,.,.,.,.,-1
C[C@@H]1CN([C@H](C)CO)C(=O)c2cc(C3=CCCC3)cnc2O[C@@H]1CN(C)Cc1ccccc1F,.,.,.,.,0
O=C(O)CN1C(=O)/C(=C/C=C/c2ccccc2)SC1=S,1,-13,1,2,.
COC(=O)C[C@H]1CC[C@@H](NS(=O)(=O)c2ccc(OC)cc2)[C@H](CO)O1,.,.,.,.,48*
CCn1c(-c2cc(Cl)ccc2OC)n[nH]c1=S,14,6,-1,3,-3
Cc1ccc2c(C)nc(/N=C(\N)NC(=O)N3c4ccccc4Sc4ccccc43)nc2c1,7,-51,26,-2,0
CC(=O)N=c1c(C#N)cc2c(=O)n3ccccc3nc2n1CCCOC(C)C,-3,.,3,.,.
